target: RBFOX1; experiment: pooled miR-30 sensor sort-seq; sequence = guide strand; settings: shRNA

Point of comparison: TTTTATTTGTCATTACACGTGC, sensor-assay potency score (higher = more potent) 0.123. Against it:
- TTACATAATATAGCACTCTGGA — lower, -0.421
- TTATTCATTATCTAGCATCTGT — higher, 0.299
- TATTTGTCATTACACGTGCTGT — lower, -1.1
- AAACATTTGTCTGAGGTCCGGA — higher, 0.142
- TTCTAGAACTTAACAACTCCAC — lower, -0.286
- TTTTTATTCATTATCTAGCATC — lower, -0.945
- TTATTTGTCATTACACGTGCTG — higher, 0.199

target: RBM12B; experiment: as above; settings: shRNA

Point of comparison: TATGACATTTAAGACCTCCTGA, sensor-assay potency score (higher = more potent) 0.971. Against it:
- TAGATCTTTAATAGCAGCCATA — lower, -1.64
- TAATTGAAGAGCCATATCCAGA — lower, -1.22
- TATCTCTCTCTAGTGACCCTGA — lower, 0.0397
- TAAGTCTTAATAACACCTCTGT — lower, 0.203
- TAATAGGAGTTACTCTACCTGA — lower, -0.42
- TAAGTCTTGAAGATTACCGATG — lower, -1.18
- TTTTTGTGAAACATGTCCGGGC — lower, 0.0214
- ATTTTTGTGAAACATGTCCGGG — lower, -0.845
- TTAAGTGAACATAAAATCCAAG — lower, -0.9
- TTATACTGTATCGAAACTGAAT — lower, -1.19
- TAGTCTTCTGCATTTCTGCCTT — lower, -0.412

target: RBM15B; experiment: as above; settings: shRNA

Point of comparison: TTGACGTGATCAATGGTCCGAA, sensor-assay potency score (higher = more potent) 0.476. Against it:
- TGTGACACAAACATGACGCTGG — higher, 0.96
- TTGCTGAGGGAGTTGCTGCTGG — lower, -0.717
- TATAGGCAAAGCTATCTCCTTT — lower, -0.598
- TTTTTCAACACCAGAAGCCCAT — lower, 0.0926
- TTGTGACACAAACATGACGCTG — lower, -1.03
- TAAGAGGACCGCATAGCCGTTG — lower, -0.808
- TTTAAAATAACTGCTTTTGTGA — lower, -0.54
- TTTGACGTGATCAATGGTCCGA — higher, 0.695
- TTTTGTGACACAAACATGACGC — higher, 0.652
- TCGTGTGACCTCGTCAAGCTTG — lower, -1.02

target: RBM28; experiment: as above; settings: shRNA

Point of comparison: TTCTTCACCTTCGTCGTCTGAA, sensor-assay potency score (higher = more potent) -0.116. Against it:
- TTGAGGTCTCGCATCACTCTAC — lower, -0.147
- TTTCTTGGCAACAGTCACGTTG — lower, -0.362
- TTGGTCTGGAACCCGGTCCATG — lower, -1.16
- TTGAAAAAGTGACATAGCCAAA — lower, -1.59
- TTGCACAGCTTTATCCTCTTGC — higher, 0.184
- TTGTCATCTACAGCCTTTGGGA — lower, -0.978
- TTTTCCTAGATACCTGCTCGGA — lower, -0.748
- TTTTGTTTGAGACTTGCACAGC — lower, -0.43

Reference: the OligoGym collection
